Assay results from PubChem BioAssay AID651791 (National Center for Advancing Translational Sciences (NCATS), 2012).
Records with an inconclusive call do not appear. Calls of active or inactive are those of the source. Calls come from the whole dose curve; as a rule, active = well fitted inhibition curve with a large enough effect; inconclusive = small, poorly fitted or top-dose-only effect; inactive = no such curve, though single readings can be large or run the other way.

Assay: InCell qHTS Assay for Inhibitors of the mTORC1 Signaling Pathway in MEF (Tsc2-/-, p53-/-) Cells: Hit Validation;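 note: phospho-S6 Ser235/236 signal normalized to propidium iodide cell count per well; nearly all actives have a fitted effect of over 75% in size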
Conditions: phospho-rpS6 immunofluorescence, 24 h; activity change, negative = inhibition: at 38.3 µM (top of the series)
Potency is the fitted concentration of half-maximal effect.

SMILES | activity change, negative = inhibition | Potency
Cc1c(C(=O)OC2CCC(C)CC2)[nH]c2c1C(=O)CC(c1ccccc1Cl)C2 (configuration not stated) | -100% | –
Cc1ccc(S(=O)(=O)c2nc(-c3ccco3)oc2SC(C)c2ccccc2)cc1 (configuration not stated) | -100% | –
CCS(=O)(=O)c1ncc(Cl)c(C(=O)N2CCN(c3ccc(OC)cc3)CC2)n1 | – | 4.65 µM (active)
CC(C)OCc1cc(CN2CCN(c3cccc(C(F)(F)F)c3)CC2)c(O)c2ncccc12 | -100% | –
CC1=Nc2cc(C(=O)NC(C)C)ccc2Sc2ccc(C)cc21 | -100% | –
CCc1ccc(NC(=O)C2CCCN(S(=O)(=O)c3cccc4cccnc34)C2)cc1 (configuration not stated) | -100% | –
CCOC(=O)c1c(NC(=O)c2cc(CC)on2)sc(C(C)=O)c1C | -100% | –
Cc1ccc(-c2cc(C(=O)N3CCN(c4ccccc4)CC3)c3ccccc3n2)cc1C | -100% | –
CCOC(=O)c1ccc2ncc(C(=O)OCC)c(NCCc3ccc(OC)c(OC)c3)c2c1 | -100% | –
CCc1ccc(S(=O)(=O)c2nnn(-c3ccc(F)cc3)c2N)cc1 | -100% | –
COC(=O)c1ccccc1NC(=O)c1nc(S(=O)(=O)Cc2cccc(C)c2)ncc1Cl | – | 3.69 µM (active)
Cc1ccc(CN2C(=O)C(=O)c3cc(Br)cc(C)c32)cc1 | – | 18.5 µM (active)
CCCCOC(=O)c1ccc(NC(=O)c2ccc3c(c2)CCN3S(=O)(=O)c2ccccc2)cc1 | -100% | –
CCC1CN(C(=O)NCc2ccc(F)cc2)c2cc(C)ccc2O1 (configuration not stated) | -100% | –
C=C(C)CSc1nc(-c2ccccc2)cc(-c2ccc(OC)cc2)c1C#N | -100% | –
Cc1ccccc1CN1C(=O)C(O)(CC(=O)c2ccccc2)c2cc(Cl)ccc21 (configuration not stated) | -2.04% | –
COC(=O)c1ccccc1NC(=O)Cn1c(=O)n(-c2ccc(C)cc2)c(=O)c2ccccc21 | -18.6% | –
CCN(c1ccccc1)S(=O)(=O)c1ccc(NC(=O)c2nc(S(C)(=O)=O)ncc2Cl)cc1 | – | 3.69 µM (active)
O=C(NCC(c1cccs1)S(=O)(=O)c1cccs1)c1ccccc1 (configuration not stated) | -100% | –

SMILES | activity change, negative = inhibition | Potency
CC1CCCN(CCCNC(=O)c2ccc3c(c2)N(Cc2ccc(Cl)cc2)C(=O)c2ccccc2S3(=O)=O)C1 (configuration not stated) | -100% | –
CCS(=O)(=O)c1ncc(Cl)c(C(=O)Nc2ccccc2)n1 | – | 2.61 µM (active)
CCOC(=O)c1cnc2ccc(C)cc2c1Nc1ccc(N(CC)CC)cc1 | -100% | –
FC(F)(F)c1cccc(Nc2nc3nonc3nc2Nc2ccc(Cl)cc2)c1 | -100% | –
CCOC(=O)c1ccc(N2C(=O)c3n[nH]c(C)c3C2c2cccc(Br)c2)cc1 (configuration not stated) | -100% | –
CCOC(=O)N1CCN(Cc2nc3cc(NC(=O)CC(C)C)ccc3n2C(C)C)CC1 | -100% | –
CCOc1ccc(N(CC(=O)Nc2ccccc2CC)S(=O)(=O)c2c(C)noc2C)cc1 | -100% | –
CC1=Nc2cc(C(=O)NC3CCCC3)ccc2Sc2ccc(Cl)cc21 | -100% | –
CCOC(=O)c1[nH]c2ccccc2c1NC(=O)c1ccccc1OCC | -100% | –
COCCCNC(=O)c1cc2c(=O)oc3ccc(C)cc3c2s1 | -100% | –
COc1ccc(-c2nc(S(=O)(=O)c3ccc(Cl)cc3)c(N3CCCCCC3)o2)cc1 | -100% | –
O=C(Nc1ccc2oc(-c3ccc4ccccc4c3)nc2c1)c1cc(Br)ccc1Cl | – | 18.5 µM (active)
Cc1ccc(NC(=O)CSc2ccc(-c3ccccn3)nn2)cc1F | -100% | –
COc1ccc(OC)c(NC(=O)c2nc(S(=O)(=O)Cc3ccc(F)cc3)ncc2Cl)c1 | – | 2.61 µM (active)
COc1cccc(-c2nc(SCC(=O)NCC3CCCO3)c(-c3ccc(F)cc3)[nH]2)c1 (configuration not stated) | -100% | –
CCCCS(=O)(=O)c1nc(-c2ccc(Br)cc2)cc(-c2ccccc2)c1C#N | – | 16.5 µM (active)
COc1ccc(N(C)C(=O)c2cc(S(=O)(=O)N3CCc4ccccc43)cn2C)c(OC)c1 | -100% | –
CC(C)CCNc1nc(Nc2ccccc2)c2cnn(C)c2n1 | -100% | –
